Experimental findings from PubChem BioAssay (EPA / NIEHS) are described below.

Molecules are shown by their SMILES. Calls of active or inactive are those of the source. The calls were made as follows: active = hit-call score of the fitted dose curve at least 0.9, where 1 is the maximum; inactive = score below 0.9.

The nature of assay [1]: APR_HepG2_CellLoss_72hr: Apredica 72-hour HepG2 Assay for Cell Loss (AID 2282915). Particulars: high-content imaging. Summed up:
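HepG2 cells exposed 72 h to compound at 0.39–200 uM (10 concentrations, duplicate) in 0.5% DMSO. Fixed with 3.7% formaldehyde and Hoechst 33342-stained. Imaged at 20x; nuclear count gives cell number, fitted bidirectionally versus DMSO.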

Assay [2] is described as follows: APR_HepG2_P-H2AX_72hr: Apredica 72-hour HepG2 Assay for H2AX Phosphorylation (AID 2282916).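 Also: phospho-histone H2A.x immunostain intensity per cell marking DNA damage.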 Particulars: imaging, actives raise or lower the signal. Summed up: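 Readout: phospho-H2A.x immunofluorescence (FITC secondary) plus Hoechst nuclear stain, high-content imaging at 20x, six fields/well. HepG2, 72 hr compound exposure, 0.39–200 uM, final DMSO 0.5% v/v. Gain or loss fitted relative to DMSO baseline.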

Assay [3] is described as follows: APR_HepG2_MitoMembPot_72hr: Apredica 72-hour HepG2 Assay for Mitochondrial Membrane Potential (AID 2282917). The settings on record: imaging, actives raise or lower the signal. Summed up:
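HepG2 cells dosed 72 hr with compound at 0.39–200 uM in duplicate, 0.5% v/v DMSO final. Mitochondria stained with 250 nM MitoTracker Red CMXRos for 30 min before formaldehyde fixation, imaged by high-content fluorescence; bidirectional fit versus DMSO.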

Assay [4] in a line: APR_HepG2_MitoticArrest_72hr: Apredica 72-hour HepG2 Assay for Mitotic Arrest (AID 2282918). The settings on record: high-content imaging, actives raise or lower the signal. The method, boiled down:
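Using high-content imaging of fixed HepG2 cells, phospho-histone H3 signal was measured following a 72 hr incubation with ten-point compound dilutions up to 200 uM. DMSO served as the negative control and baseline for bidirectional curve fitting.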

A short description of assay [5]: APR_HepG2_MicrotubuleCSK_72hr: Apredica 72-hour HepG2 Assay for Microtubule CSK Stabilty (AID 2282919). Particulars: HepG2 microtubule cytoskeleton, high-content imaging, actives raise or lower the signal. The method, boiled down:
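HepG2, 72 hr cmpd exposure, 0.39–200 uM (10 pts, duplicate), 0.5% DMSO. 3.7% formaldehyde fix, 0.5% Triton perm, anti-alpha-tubulin/Cy5 plus Hoechst. HCS fluorescence intensity; bidirectional fit vs DMSO baseline; taxol as positive control.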

Assay [6] can be described thus: APR_HepG2_P-H2AX_24hr: Apredica 24-hour HepG2 Assay for H2AX Phosphorylation (AID 2282920). The settings on record: high-content imaging, actives raise or lower the signal. The method, boiled down: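 Human HepG2 liver cells, treated 24 hr with test chemicals (0.39–200 uM, final DMSO 0.5% v/v), are fixed and co-stained for phospho-H2A.x and c-Jun with Hoechst. Imaged intensity is fitted in both directions against DMSO controls.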

Assay [7] is described as follows: APR_HepG2_StressKinase_72hr: Apredica 72-hour HepG2 Assay for Stress Kinase (AID 2282921). The settings on record: HepG2 stress kinase (phospho-c-Jun) imaging, actives raise or lower the signal. Summed up: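 Phospho-c-Jun immunofluorescence measured by high-content imaging at 20x, six fields per well; bidirectional curve fitting against DMSO as baseline. Dosing: 0.39–200 uM, 72 h, 0.5% DMSO final.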

The nature of assay [8]: APR_HepG2_MitoMass_72hr: Apredica 72-hour HepG2 Assay for Mitochondrial Mass (AID 2282924).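 Also: MitoTracker Red CMXRos stain intensity per cell imaged as mitochondrial mass.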 The settings on record: high-content imaging, actives raise or lower the signal. Summed up:
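Read-out: MitoTracker Red fluorescence intensity from automated imaging (20x, six fields per well) in human HepG2 liver cells. Dosing ran 72 hr, 0.39–200 uM, 0.5% DMSO; bidirectional curve fitting versus DMSO baseline.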

Assay [9] can be described thus: APR_HepG2_NuclearSize_72hr: Apredica 72-hour HepG2 Assay for Nuclear Size (AID 2282925). Particulars: high-content imaging, actives raise or lower the signal. The method, boiled down: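 Read-out: nuclear diameter from Hoechst 33342 images (ArrayScan, 20x, six fields/well), via cell-cycle image analysis. HepG2 were dosed 0.39–200 uM for 72 hr in 0.5% DMSO. Bidirectional fit relative to DMSO.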

A short description of assay [10]: ATG_CRE_CIS: Attagene CIS-FACTORIAL HepG2 Assay for human cAMP Responsive Element (CRE) binding protein 3 (AID 2282926). Particulars: HepG2 CRE cis-reporter, Attagene multiplexed mRNA; actives raise or lower the signal. Summed up: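 Liver-derived HepG2, transfected with a CRE-containing reporter panel, exposed 24 h; transcript levels sized and quantified by capillary electrophoresis of labelled amplicons; signal changes either way referenced to vehicle.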

Assay [11] is described as follows: ATG_CMV_CIS: Attagene CIS-FACTORIAL HepG2 Assay for human CMV (Internal Marker) (AID 2282928).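 Also: endpoint acts as a background internal control marker rather than a target.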 The settings on record: HepG2 CMV promoter reporter, transcription factor profiling; actives raise or lower the signal. The method, boiled down: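 Bidirectional fits against DMSO are applied to reporter mRNA, read by RT-PCR with capillary electrophoresis, from HepG2 cells exposed 24 h. The endpoint serves as an internal CMV background marker within the cis-factorial reporter panel.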

Assay [12] can be described thus: ATG_DR4_LXR_CIS: Attagene CIS-FACTORIAL HepG2 Assay for human Liver X Receptor (LXR), DR4 submotif (AID 2282929). Particulars: HepG2 Attagene DR4 cis-reporter, mRNA transcription; actives raise or lower the signal. Summed up: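 HepG2, transient MRTU transfection, cis-element (DR4) promoter; 24 h compound exposure; total RNA → oligo(dT) RT → PCR → 6-FAM primer extension → HpaI cut → CE. Gain/loss vs DMSO, bidirectional fit.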

In assay [13] the target is Aryl hydrocarbon receptor (Homo sapiens) (UniProt P35869). The experiment in a line: ATG_Ahr_CIS: Attagene CIS-FACTORIAL HepG2 Assay for human Aryl Hydrocarbon Receptor (Ahr) (AID 2282930). The settings on record: HepG2 AhR cis-factorial reporter transcription; actives raise or lower the signal. The method, boiled down:
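HepG2 cells transiently transfected with cis-element-driven multiplexed reporter units; endogenous AhR activity read as reporter mRNA 24 h after dosing, via RT-PCR, 6-FAM labelling, HpaI digestion and capillary electrophoresis. Bidirectional fit relative to DMSO.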

Assay [14] is described as follows: ATG_AP_1_CIS: Attagene CIS-FACTORIAL HepG2 Assay for human Activator Protein 1 (AP-1) (AID 2282931). Particulars: HepG2 Attagene cis-factorial AP-1 reporter mRNA; actives raise or lower the signal. Summed up: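 Transient MRTU transfection of HepG2 → 24 h chemical treatment → RNA isolation, RT-PCR, 6-FAM labelling, HpaI digest → capillary electrophoresis. Fit: bidirectional, DMSO negative control.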

The nature of assay [15]: ATG_BRE_CIS: Attagene CIS-FACTORIAL HepG2 Assay for human Bone Morphogenetic Protein (BMP) Response Element (BRE) (AID 2282933). Particulars: HepG2 BMP response element reporter, Attagene transcription factor profiling; actives raise or lower the signal. The method, boiled down:
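A HepG2 multiplex reporter system measured inducible reporter mRNA 24 h post-dosing. Detection: RT-PCR, 6-FAM primer extension, HpaI digestion, capillary electrophoresis. Activity fitted bidirectionally relative to DMSO.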

In assay [16] the target is Retinoic acid receptor alpha (Homo sapiens) (UniProt P10276). Put plainly: ATG_DR5_RAR_CIS: Attagene CIS-FACTORIAL HepG2 Assay for human Retinoic Acid Receptor Alpha (RARE), DR5 submotif (AID 2282934).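 As to AC50: reporter responds to endogenous RAR alpha beta and gamma in HepG2 not RARA alone.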 Particulars: HepG2 Attagene cis-factorial RARE DR5 reporter, mRNA; actives raise or lower the signal. The method, boiled down: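 HepG2 cells transiently transfected with multiplexed reporter units; DR5 cis-element drives reporter through endogenous transcription factors. After 24 h dosing, reporter mRNA quantified by RT-PCR, fluorescent labeling, HpaI digestion and capillary electrophoresis; bidirectional fitting versus DMSO.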
Retinoic acid receptor alpha (Homo sapiens), sequence (P10276 whole entry, looked up): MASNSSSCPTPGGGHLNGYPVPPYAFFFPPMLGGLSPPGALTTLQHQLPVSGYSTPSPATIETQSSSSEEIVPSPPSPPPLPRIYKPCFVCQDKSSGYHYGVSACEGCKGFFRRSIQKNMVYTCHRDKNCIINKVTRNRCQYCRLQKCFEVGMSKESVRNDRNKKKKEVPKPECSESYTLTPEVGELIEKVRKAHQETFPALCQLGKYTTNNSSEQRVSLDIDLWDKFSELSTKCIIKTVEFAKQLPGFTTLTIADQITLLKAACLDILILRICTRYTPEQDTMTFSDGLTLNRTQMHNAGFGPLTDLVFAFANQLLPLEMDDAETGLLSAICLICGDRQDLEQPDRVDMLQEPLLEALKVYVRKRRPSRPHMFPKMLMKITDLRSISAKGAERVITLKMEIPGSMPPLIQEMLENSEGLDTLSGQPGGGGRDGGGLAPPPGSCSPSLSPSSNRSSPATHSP

Assay [17] is described as follows: APR_HepG2_StressKinase_24hr: Apredica 24-hour HepG2 Assay for Stress Kinase (AID 2282922). Particulars: HepG2 stress kinase (phospho-c-Jun) imaging, actives raise or lower the signal. Summed up: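 Read-out: phospho-c-Jun immunofluorescence (Cy3 secondary) quantified by high-content imaging at 20x, nuclei defined by Hoechst 33342. Human HepG2 liver cells dosed 24 hr, 0.39–200 uM, DMSO 0.5% v/v; gain or loss of signal fitted relative to DMSO.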

Assay [18] in a line: APR_HepG2_p53Act_72hr: Apredica 72-hour HepG2 Assay for p53 Activation (AID 2282923).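 Also: average cellular p53 protein immunofluorescence intensity in HepG2 cells.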 The settings on record: high-content imaging, actives raise or lower the signal. The method, boiled down: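 Readout: p53 immunofluorescence quantified by automated high-content imaging at 20x, six fields per well, nuclei located via Hoechst. Dosing ran 72 hr over ten concentrations from 0.39 to 200 uM; bidirectional curve fitting against DMSO baseline.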

Assay [19] addresses CCAAT/enhancer-binding protein beta (Homo sapiens) (UniProt P17676). The experiment in a line: ATG_C_EBP_CIS: Attagene CIS-FACTORIAL HepG2 Assay for human CCAAT/Enhancer Binding Protein (C/EBP) beta (AID 2282927). Particulars: HepG2 Attagene cis-factorial transcription factor reporter; actives raise or lower the signal. The method, boiled down: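 HepG2 transiently transfected with multiplexed reporter units under cis-regulatory promoters reporting endogenous C/EBPb activity. After 24 h exposure, reporter mRNA assayed by RT-PCR, fluorescent labelling, HpaI digestion and capillary electrophoresis; bidirectional fitting versus DMSO.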

Aryl hydrocarbon receptor (Homo sapiens), sequence (P35869 whole entry, looked up): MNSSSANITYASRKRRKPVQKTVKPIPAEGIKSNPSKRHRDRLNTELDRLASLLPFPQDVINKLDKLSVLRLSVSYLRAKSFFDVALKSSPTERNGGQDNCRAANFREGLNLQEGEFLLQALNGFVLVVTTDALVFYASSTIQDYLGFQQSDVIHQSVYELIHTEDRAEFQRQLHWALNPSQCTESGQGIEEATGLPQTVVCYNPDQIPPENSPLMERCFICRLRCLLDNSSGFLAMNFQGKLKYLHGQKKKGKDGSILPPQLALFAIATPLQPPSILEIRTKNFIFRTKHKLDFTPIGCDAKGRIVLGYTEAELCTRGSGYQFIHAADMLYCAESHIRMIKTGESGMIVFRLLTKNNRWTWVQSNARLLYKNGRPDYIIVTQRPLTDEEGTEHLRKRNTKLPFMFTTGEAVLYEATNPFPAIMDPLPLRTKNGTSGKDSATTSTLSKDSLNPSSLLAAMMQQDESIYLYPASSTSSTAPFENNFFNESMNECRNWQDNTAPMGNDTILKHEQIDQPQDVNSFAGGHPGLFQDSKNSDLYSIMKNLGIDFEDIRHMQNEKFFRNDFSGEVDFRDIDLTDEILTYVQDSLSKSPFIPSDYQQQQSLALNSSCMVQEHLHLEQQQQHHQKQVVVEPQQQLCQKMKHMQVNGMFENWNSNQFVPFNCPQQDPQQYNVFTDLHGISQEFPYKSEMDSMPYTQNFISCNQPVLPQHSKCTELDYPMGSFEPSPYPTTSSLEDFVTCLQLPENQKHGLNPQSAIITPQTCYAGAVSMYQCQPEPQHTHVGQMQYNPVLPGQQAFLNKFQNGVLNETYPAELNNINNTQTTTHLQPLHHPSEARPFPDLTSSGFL
CCAAT/enhancer-binding protein beta (Homo sapiens), sequence (P17676 whole entry, looked up): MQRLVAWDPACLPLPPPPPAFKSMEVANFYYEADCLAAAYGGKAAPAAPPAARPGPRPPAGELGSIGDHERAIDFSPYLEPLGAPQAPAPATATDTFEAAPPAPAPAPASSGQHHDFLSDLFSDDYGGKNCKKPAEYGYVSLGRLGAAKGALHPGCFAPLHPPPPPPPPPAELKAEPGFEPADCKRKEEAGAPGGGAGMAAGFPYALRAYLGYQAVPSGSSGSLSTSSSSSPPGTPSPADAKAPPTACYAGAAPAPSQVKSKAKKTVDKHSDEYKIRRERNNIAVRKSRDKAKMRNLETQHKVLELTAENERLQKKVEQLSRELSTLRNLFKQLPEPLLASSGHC

The AC50 is the concentration at which the activity in the assay is half-maximal. `CC(C)N1C(=O)N(c2ccccc2)CSC1=NC(C)(C)C`: the figures for the AC50 in assay [1], in [5] and in assay [6] were 42.5 µM (active), 32.6 µM (active) and 111 µM (active), respectively. For the same compound, the outcome in [2], in [3], in assay [4], in assay [7], in [8] and in assay [9] was inactive. Also, the outcome in assay [10], in [11], in [12], in [13], in assay [14] and in assay [15] was inactive.
Regarding `Cc1nc(N(C)C)nc(OC(=O)N(C)C)c1C`, the call in assay [1], in [2], in [3], in [4], in assay [6] and in assay [7] was inactive. In addition, the compound was called inactive in assay [8], in [10], in assay [11], in assay [12], in assay [13] and in [14]. The compound was called inactive in assay [15] and in [16].
With `CCN(CC)c1nc(C)cc(OP(=S)(OC)OC)n1`, the result in assay [1], in assay [2], in assay [3], in [4], in [6] and in assay [7] was inactive. In addition, the result in assay [17], in assay [18], in assay [8], in assay [9], in assay [19] and in assay [11] was inactive. Besides, the outcome in assay [14], in assay [15] and in [16] was inactive. Also, the AC50 is 21.9 µM (active) in assay [10], 50 µM (active) in assay [12] and 30.7 µM (active) in assay [13].
Take `CNC(=O)Oc1cccc2ccccc12`: the AC50 in assay [1] was 102 µM (active); in assay [2], 97.3 µM (active); in assay [3] it was 76.9 µM (active); in [6], 102 µM (active); in [8], 36 µM (active); in assay [11], 50 µM (active). For the same compound, the AC50 is 6.71 µM (active) in assay [13] and 23.6 µM (active) in assay [15]. The compound was classed as inactive in assay [4], in assay [7], in assay [9], in assay [10], in assay [19] and in [12]. The compound was called inactive in assay [14] and in assay [16].
Take `CC(C)Oc1cccc(NC(=O)c2ccccc2C(F)(F)F)c1`: the AC50 was 131 µM (active) in assay [1]; 100 µM (active) in assay [5]; 13.6 µM (active) in [10]; 5.21 µM (active) in assay [19]; 41.8 µM (active) in assay [11]; 22.2 µM (active) in assay [13]. Besides, the results for the AC50 in assay [15] and in assay [16] were 9.92 µM (active) and 9.42 µM (active), respectively. Besides, the result in assay [2], in assay [3], in assay [4], in assay [6], in assay [7] and in [17] was inactive. In addition, the result in assay [8], in assay [12] and in assay [14] was inactive.
